Data taken from PubChem BioAssay AID1745847 (National Center for Advancing Translational Sciences (NCATS), 2022).
About 670 (32%) of roughly 2,100 compounds were called active. About 50% were inconclusive and are not listed. This is one part of the list. Values without a mark were called inactive. Calls come from the whole dose curve; as a rule, active = well fitted inhibition curve with a large enough effect; inconclusive = small, poorly fitted or top-dose-only effect; inactive = no such curve, though single readings can be large or run the other way.

Assay: CMV-Luciferase Counterscreen for Inhibitors of ATXN expression; note: nearly all actives have a fitted effect of over 55% in size
Settings: HEK-293 CMV-luciferase reporter, luminescence, 24 h; series mostly up to 57.5 µM
% is set by controls: 0 for no effect and ±100 for the full control effect; potency is the fitted concentration of half-maximal effect.

Compound | Potency | activity change, negative = inhibition
CCOC(=O)c1c(NC(=O)COC(=O)c2ccccc2NC)sc(C(=O)N(C)C)c1C | – | -21.4% [at 11.4 µM]
CC1CCN(Cc2c(C(=O)N/N=C/c3cc(Br)ccc3O)nnn2-c2nonc2N)CC1 | 0.447 µM (active) | –
O=C(Nc1ccc(N2CCOCC2)c(Cl)c1)c1c(F)c(F)c(F)c(F)c1F | – | 29.5% [at 11.4 µM]
CNc1ccc(Br)cc(C(=O)/C=C/c2ccc3c(c2)OCO3)c1=O | – | -5.4% [at 11.4 µM]
CC(C)(C)OC(=O)N1CCC(c2c(C(=O)NCC3CCN(C4CCCC4)C3)cnn2-c2cccc(Cl)c2)CC1 (stereo unspecified) | – | -22.1% [at 11.4 µM]
O=C(NCc1ccccc1)C1=C[C@@H](c2csc3ccccc23)C[C@@H](OCCCCO)O1 | 3.55 µM (active) | –
CC(=O)Oc1ccc(N(C(C)=O)S(=O)(=O)c2ccc(C)cc2C)c2ccccc12 | 17.8 µM (active) | –
COc1ccc(-c2csc(NC(=O)c3ccc(OCC(=O)N4CCOCC4)c(OC)c3)n2)cc1OC | 14.1 µM (active) | –
CN(C)CCCN(C(=O)c1ccco1)c1nc2cc3c(cc2s1)OCO3 | inactive | –
S=C(Nc1cc(Cl)ccc1Oc1ccccc1)N1CCN(c2ccccn2)CC1 | 17.8 µM (active) | –
Cc1cc(C)c2nc(N3CCCC(C(=O)N4CCN(c5ncccn5)CC4)C3)sc2c1 (stereo unspecified) | 3.55 µM (active) | –
CN1OC[C@@H]2CN[C@H](c3ccc(-c4cc5ccccc5o4)cc3)C[C@@H]21 | 0.0794 µM (active) | –
Cc1ccc(/C=C2\SC(=S)N(CCCC(=O)Nc3cc(C)on3)C2=O)cc1 | 3.55 µM (active) | –
c1ccc2c(c1)c1c(c3ccccc32)CN2CCCC2C1 (stereo unspecified) | inactive | –
Cc1ccc(SCCC(=O)N/N=C/c2ccccc2O)cc1 | 1.78 µM (active) | –
COc1ccc(CC(=O)N/N=C(\C)c2ccccn2)cc1 | 8.91 µM (active) | –
CC(C)(C)c1nnc(N/N=C/c2ccccc2O)n(N)c1=O | 1.26 µM (active) | –
CC(C)C[C@H](N)c1cn([C@@H](CCCCN)C(=O)N2CCNCC2)nn1 | – | -7.7% [at 11.4 µM]
Cc1cc2nc(-c3nnnn3Cc3ccccc3)c(=O)[nH]c2cc1C | – | -9.85% [at 11.4 µM]
CC(=O)N(C1=C(Cl)C(=O)c2ccccc2C1=O)C1CCCCC1 | 12.6 µM (active) | –
COc1ccc(S(=O)(=O)N(C)C)cc1NC(=O)C1CCN(c2ncnc3sc(C)c(C)c23)CC1 | 10 µM (active) | –
O=C(CN1CCCC1)N/N=C/c1c(O)ccc2ccccc12 | 1.78 µM (active) | –

Compound | Potency | activity change, negative = inhibition
O=C(Nc1ccc(Cl)cc1)Nc1ccc(N2CCCC2)c(S(=O)(=O)Nc2ccccc2Cl)c1 | 3.98 µM (active) | –
C/C(=N\Nc1cc(N2CCOCC2)nc(C)n1)c1cccc([N+](=O)[O-])c1 | – | -9.23% [at 11.4 µM]
O=C(CSc1n[nH]c(-c2ccccn2)n1)Nc1ccc(F)cc1 | 8.91 µM (active) | –
NC(Cc1ccc(C(F)(F)F)cc1)c1csc(Nc2nccc(C(F)(F)F)n2)n1 (stereo unspecified) | – | -10.1% [at 11.4 µM]
O=C(N/N=C\c1cc(Cl)ccc1O)c1ccc(S(=O)(=O)N2CCCCC2)cc1 | 0.316 µM (active) | –
CCCCC(=O)NC(c1ccccc1)c1ccc2cccnc2c1O (stereo unspecified) | 3.98 µM (active) | –
COc1ccc(/C=C/C(=O)Nc2ccc(C)c(S(=O)(=O)N3CCOCC3)c2)cc1 | 10 µM (active) | –
CC(C)c1cccc(C(C)C)c1Nc1cn[nH]c1 | – | -9.58% [at 11.4 µM]
CCC1=C(OC(=O)N(CC)CC)N2C(=O)OC(=NCCc3c[nH]c4ccccc34)[C@]2(Cc2ccccc2)[C@H]2C1=CC[C@H]1C(=O)N(c3ccccc3)C(=O)[C@H]12 | inactive | –
Cc1ccc(NC(=O)COc2ccc(/C=C3/SC(=Nc4ccccc4)N(Cc4cccnc4)C3=O)cc2)cc1 | inactive | –
COc1cccc(CN(C)C(=O)c2ccc(OCC(=O)Nc3cccc(C(F)(F)F)c3)c(OC)c2)c1 | 7.08 µM (active) | –
O=C(Nc1nc(-c2ccccc2)cs1)c1ccccc1NS(=O)(=O)c1ccc(F)cc1 | 1 µM (active) | –
O=C(CSc1ccc2ccccc2c1)Nc1nc2ccccc2[nH]1 | – | 78.8% [at 11.4 µM]
OCCNc1c2ccccc2nc2ccccc12 | 20 µM (active) | –
N#Cc1cc2c(=O)n3ccccc3nc2n(-c2ccccc2Cl)c1=O | inactive | –
CCCCNCCCOc1cccc(Cl)c1Cl | inactive | –
CC(C)(C)c1cc(C(=O)N/N=C/c2ccc([N+](=O)[O-])s2)n[nH]1 | 11.2 µM (active) | –
COc1ccc(OCc2cccc(C(=O)Nn3cc([N+](=O)[O-])cn3)c2)cc1 | 0.398 µM (active) | –
Cc1cc(C)nc(N/N=C2/CCCC/C2=C\c2ccccc2)n1 | 3.16 µM (active) | –
O=C(N/N=C(\Cc1ncc[nH]1)c1ccccc1)c1cccnc1 | 3.98 µM (active) | –
O=C(c1ccco1)N1CCCC(c2nc(-c3ccc(S(=O)(=O)NCc4ccccc4)cc3)no2)C1 (stereo unspecified) | 11.2 µM (active) | –
Cc1sc2nc(CN3CCCC3)nc(N3CCC(C(N)=O)CC3)c2c1C | inactive | –

Compound | Potency | activity change, negative = inhibition
CCn1c(C)nc2cc(C(=O)N/N=C/c3cccc(OC)c3O)ccc21 | 2.51 µM (active) | –
Nc1nc(NCCc2ccccc2)nc(NCc2ccccc2)c1[N+](=O)[O-] | inactive | –
Cc1[nH]c(=O)c(C(=O)/C=C/c2ccccc2)c2c1CCCC2 | 8.91 µM (active) | –
COc1ccc(CC(=O)Nc2nc(-c3ccc(F)c(F)c3)cs2)cc1OC | 6.31 µM (active) | –
O=C1/C(=C/c2ccc([N+](=O)[O-])cc2)C=C(c2ccccc2)N1c1ccc(O)cc1 | 3.98 µM (active) | –
COc1ccc(CC(N)c2csc(NC(=O)c3cccc(OC(F)(F)F)c3)n2)cc1 (stereo unspecified) | 28.2 µM (active) | –
O=[N+]([O-])c1ccc(NC(c2ccccc2)c2ccc3cccnc3c2O)cc1 (stereo unspecified) | 2.51 µM (active) | –
Nc1c(C(=O)NCc2ccccc2)c2nc3ccccc3nc2n1-c1ccc2c(c1)OCO2 | – | 26.3% [at 11.4 µM]
Cc1nn(-c2ccccn2)c2c1C(=O)CC(C)(C)C2N=[N+]=[N-] (stereo unspecified) | – | -24.8% [at 11.4 µM]
Cc1ccc(-n2ncc(C(=O)Nc3ccc(Cl)cc3)c2C2CCNCC2)cc1C | inactive | –
COc1cccc(/C=N/NC(=O)c2ccc(-c3ccccc3)cc2)c1O | 2 µM (active) | –
Cc1ccc(C)c(S(=O)(=O)N2CCN(c3ncnc4sccc34)CC2)c1 | 1.41 µM (active) | –
CC(SC(C)C(=O)NN=Cc1cccc(Cl)c1)C(=O)NN=Cc1cccc(Cl)c1 (stereo unspecified) | – | -24.3% [at 11.4 µM]
COc1ccc(CCNC(=O)c2cc(-c3cc(C)cc(C)c3O)n[nH]2)cc1OC | 20 µM (active) | –
CC1(S(=O)(=O)O)CC(=O)c2ccccc2C1=O (stereo unspecified) | 28.2 µM (active) | –
CN(c1ccccc1)S(=O)(=O)c1ccc(C(=O)Nc2nnc(-c3ccc(F)cc3)o2)cc1 | 10 µM (active) | –
Cn1nccc1C(=O)N1CCCC(C(=O)c2cccc3ccccc23)C1 (stereo unspecified) | inactive | –
O=C(Nc1ccc(NC(=O)c2cccs2)cc1)c1ccc2c(c1)OCO2 | – | -7.86% [at 11.4 µM]
c1cnc2c(c1)ccc1cccnc12 | 3.55 µM (active) | –
Cc1ccccc1N=Nc1ccc(O)c2ncccc12 | 1.41 µM (active) | –
Cc1ccc(OCC(=O)c2cc(C)n(Cc3cccs3)c2C)c([N+](=O)[O-])n1 | 3.98 µM (active) | –
CN(C)CCCNC(=O)/C=C/c1ccc(OCc2c(F)cccc2Cl)cc1 | inactive | –

Compound | Potency | activity change, negative = inhibition
CCCCC(=O)NC(c1ccc(N(C)C)cc1)c1ccc2cccnc2c1O (stereo unspecified) | 1.78 µM (active) | –
CCCCN(C=O)c1c(CC)nc2ccc(C(=O)Nc3cc(-c4ccccc4)ccc3OC)cn12 | 22.4 µM (active) | –
COC(=O)Cc1[nH]n(-c2nc3ccccc3s2)c(=O)c1C(C)=Nc1ccc(C)cc1 | 0.501 µM (active) | –
CC1(C(=O)NCc2ccco2)CCN1C(=O)C1(c2ccccc2)CC1 (stereo unspecified) | – | -4.65% [at 11.4 µM]
CC1(C)Cc2c(c(-c3ccco3)nc3sc4c(NCCN5CCOCC5)ncnc4c23)CO1 | inactive | –
O=C1c2cccc3c([N+](=O)[O-])ccc(c23)C(=O)N1c1ccc(Cl)cn1 | 20 µM (active) | –
COc1ccc(C(=O)NCC(=O)N/N=C/c2ccc([N+](=O)[O-])s2)cc1OC | 12.6 µM (active) | –
O=C(NN=Cc1ccc(O)cc1O)c1ccccc1NS(=O)(=O)c1cccs1 | 3.16 µM (active) | –
COc1cc(N)ccc1Nc1c2ccccc2nc2ccccc12 | 25.1 µM (active) | –
O=C(N/N=C\c1c(O)ccc2ccccc12)c1ccc(S(=O)(=O)N2CCCCC2)cc1 | 1.12 µM (active) | –
CN1CCC[C@H]1CCNc1ccc2c(=O)c3ccccc3n(C)c2c1 | inactive | –
O=C(Nc1ccccc1N1CCN(C(=O)c2ccccc2)CC1)c1ccc(Br)o1 | 28.2 µM (active) | –
CC1CC(C)CN(CCCNC(=O)c2cc3c(s2)-c2ccccc2OC3)C1 (stereo unspecified) | – | -23% [at 11.4 µM]
Cc1ccc(C)n1-c1ccc(C(=O)N2CCC(C(N)=O)CC2)cc1 | – | 4.95% [at 11.4 µM]
O=C(CSc1ccc2c(c1)OCCO2)Nc1ccc(Cl)cn1 | inactive | –
NC(Cc1ccc(C(F)(F)F)cc1)c1csc(Nc2ccc(C(=O)NCc3ccco3)cn2)n1 (stereo unspecified) | – | -23.4% [at 11.4 µM]
COCCNC(=O)c1cccc(Nc2nc(-c3ccccc3)c3cc(Cl)ccc3n2)c1 | 15.8 µM (active) | –
c1ccc2c(c1)C(=NC1CCCCC1)NC2=NC1CCCCC1 | inactive | –
Cc1ccc(Nc2c(-c3ccccn3)nc3cccc(C)n23)cc1 | 3.55 µM (active) | –
Cc1cc(=O)[nH]c(N=N/C(=N/Nc2ccccc2C)c2ccccc2)n1 | 1.58 µM (active) | –
